This is an account of results in PubChem BioAssay (NCATS).

Results filed as inconclusive are left out. The source made the active and inactive calls. Calls follow the shape of the dose curve; as a rule, active = well fitted cell-killing curve with a large enough effect; inconclusive = small, poorly fitted or top-dose-only effect, or effect the other way; inactive = no such curve, though single readings can be large or run the other way.

The nature of assay [1]: Quantitative High-Throughput drug screen in 47 multiple myeloma cell lines against the NCATS MIPE library collection: VP6_DJ cell viability assay (AID 1919867). Also: nearly all actives have a fitted effect of over 40% in size. An outline of the steps: (§1)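 Cells were exposed to library compounds for 48 hours, after which ATP was measured by CellTiter-Glo. Signal was taken as median relative luminescence units.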
The nature of assay [2]: Quantitative High-Throughput drug screen in 47 multiple myeloma cell lines against the NCATS MIPE library collection: UTMC2_PLB cell viability assay (AID 1919868). Also: nearly all actives have a fitted effect of over 55% in size. The settings on record: CellTiter-Glo ATP luminescence, 48 h; viability (% of DMSO control): at 45.8 µM (top of the series). An outline of the steps: as §1
A general note: Cellular ATP, detected with luciferase, serves as a proxy for viable cell number.

Assay [3] can be described thus: Quantitative High-Throughput drug screen in 47 multiple myeloma cell lines against the NCATS MIPE library collection: RPMI8226_ATCC cell viability assay (AID 1919871). Also: nearly all actives have a fitted effect of over 30% in size. An outline of the steps: as §1
Assay [4] is described as follows: Quantitative High-Throughput drug screen in 47 multiple myeloma cell lines against the NCATS MIPE library collection: KMS28BM_JCRB cell viability assay (AID 1919874). Also: nearly all actives have a fitted effect of over 35% in size. An outline of the steps: as §1
Assay [5] in a line: Quantitative High-Throughput drug screen in 47 multiple myeloma cell lines against the NCATS MIPE library collection: PE2_PLB cell viability assay (AID 1919869). Also: nearly all actives have a fitted effect of over 35% in size. An outline of the steps:
as §1

Assay [6] can be described thus: Quantitative High-Throughput drug screen in 47 multiple myeloma cell lines against the NCATS MIPE library collection: PCM6_Riken cell viability assay (AID 1919870). Also: nearly all actives have a fitted effect of over 30% in size. An outline of the steps: as §1
Assay [7] can be described thus: Quantitative High-Throughput drug screen in 47 multiple myeloma cell lines against the NCATS MIPE library collection: OPM2_DSMZ cell viability assay (AID 1919872). Also: nearly all actives have a fitted effect of over 30% in size. An outline of the steps: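 qHTS of the MIPE 4.0 collection: 500 myeloma cells/well, 48 h drug exposure at 37C in 5% CO2, then CellTiter-Glo for 5 min at room temperature before luminescence reading.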
A short description of assay [8]: Quantitative High-Throughput drug screen in 47 multiple myeloma cell lines against the NCATS MIPE library collection: KMS11_JCRBsus cell viability assay (AID 1919873). Also: nearly all actives have a fitted effect of over 50% in size. An outline of the steps:
as §1
Potency is read from the fitted curve at half-maximal effect.

With `CN(C(Cc1ccc(OS(=O)(=O)c2cccc3cnccc23)cc1)C(=O)N1CCN(c2ccccc2)CC1)S(=O)(=O)c1cccc2cnccc12` (stereo not given), the Potency in assay [1] was 3.72 µM (active); in assay [2], 6.62 µM (active); in assay [3], 5.26 µM (active); in assay [4], 14.8 µM (active).
On to `O=C(c1ccc(F)c(F)c1Nc1ccc(I)cc1F)N1CC(O)([C@H]2CCCCN2)C1`, for which the Potency in assay [1] is 9.35 µM (active); in assay [5], 7.43 µM (active); in assay [6], 16.6 µM (active); in assay [3] it was 20.9 µM (active); in assay [7], 13.2 µM (active); in assay [8], 18.7 µM (active). The Potency in assay [4] is 20.9 µM (active).
With `OC[C@H]1O[C@@H](Oc2ccc(O)cc2)[C@H](O)[C@@H](O)[C@H]1O`, the Potency is 7.43 µM (active) in assay [1] and 9.35 µM (active) in assay [2]. The Potency result in assay [6], in assay [3], in assay [7] and in assay [4] was “inactive” each time.
With `COc1nc(C)cnc1NS(=O)(=O)c1cccnc1-c1ccc(-c2nnco2)cc1`, the Potency entry in assay [1], in assay [5], in assay [6], in assay [3], in assay [7] and in assay [8] was “inactive” in each case. For the same compound, the Potency result in assay [4] was “inactive”.
Take `CCC(=O)NCC[C@@H]1CCc2ccc3c(c21)CCO3`: the Potency result in assay [1], in assay [2], in assay [5], in assay [3], in assay [8] and in assay [4] was “inactive” in each case.
For the compound `C[C@H](c1ccc(F)cc1CCCC(=O)O)N(c1cc(F)ccc1F)S(=O)(=O)c1ccc(Cl)cc1`, the Potency in assay [1] is 3.72 µM (active); in assay [2], 14.8 µM (active); in assay [6], 6.62 µM (active); in assay [7] it was 3.32 µM (active); in assay [4], 16.6 µM (active).
For `CC(=O)Nc1cccc(-n2c(=O)n(C3CC3)c(=O)c3c(Nc4ccc(I)cc4F)n(C)c(=O)c(C)c32)c1`, the Potency entry in assay [1] is “inactive”. Moreover, the Potency was 0.296 µM (active) in assay [5] and 1.66 µM (active) in assay [3].
With `COc1ccc(-c2oc3c(CC=C(C)C)c(O)cc(O)c3c(=O)c2O)cc1`, the Potency in assay [1] is 5.26 µM (active); in assay [6] it was 7.43 µM (active); in assay [3] it was 20.9 µM (active); in assay [4], 3.72 µM (active). Moreover, the Potency entry in assay [5], in assay [7] and in assay [8] was “inactive” in each case.
